Experimental data published in PubChem BioAssay AID1745846 (National Center for Advancing Translational Sciences (NCATS), 2022).
In all, about 1,400 compounds went through this assay and about 30 (2%) were called active. Inconclusive results (about 15%) are left out. The call rests on the fitted dose curve; in most records, active means well fitted inhibition curve with a large enough effect; inconclusive means small, poorly fitted or top-dose-only effect; inactive means flat fitted curve, though single readings scatter. Shown is part of a subset that was picked to be rich in actives.

Assay: Firefly Luciferase Counterscreen for Inhibitors of ATXN expression
Conditions: luminescence; series mostly up to 57.5 µM; activity change, negative = inhibition: at the top concentration
Excerpt: University of Utah School of Medicine, Salt Lake City, Utah
Spinocerebellar ataxia type 2 (SCA2) is a multisystem neurodegenerative disease caused by a dominantly acting mutation leading to expansion of a polyQ domain in the ataxin-2 protein (ATXN2). SCA2 patients develop progressive ataxia and later lose function in other neuronal systems. Prominent parkinsonian signs develop in some patients. Like many neurodegenerative disorders, no symptomatic or disease-modifying treatments are known.
The primary objective of the proposed research is to identify compounds inhibiting ATXN2 expression and to test them for efficacy in SCA2 mouse models. We have developed a cell-based assay paired with an in vivo mouse model using identical luciferase expression constructs. This approach takes advantage of an ATXN2-luciferase transgene, with the luciferase gene flanked by the upstream and downstream portions of the ATXN2 gene. Here we describe a 5-7 dose quantitative high thoroughput screen (qHTS) for compounds lowering ATXN2 expression. We screened the NIH Molecular Libraries Small Molecule Repository (MLSMR) and NCGC's mechanistically annotated (MIPE) and drug repurposing (NPC) collections of compounds for lowering expression of an ATXN2-luciferase reporter in HEK-293 cells. The assay is a multiplexed cell viability assay to ensure target reduction in the absence of cytotoxicity. Secondary qHTS assays included a CMV-luciferase reporter expressed in HEK-293 cells as well as a biochemical assay using recombinant luciferase to detect inhibitors of the reporter enzyme. Compounds that inhibit ATXN2 expression but is not cytotoxic were selected for confirmatory and secondary screens.
PROTOCOL TABLE (as described by Inglese J, Shamu CE and Guy RK. 2007)
SEQUENCE No. (e.g., 1, 2, 3, etc.); […] (e.g., Cells, Incubation, Reagent, etc.); VALUE; DESCRIPTION.
2; Compounds; 23 nL; Kalypsis pintool (Wako USA) equipped with a 1536-well pin head.
3; Enzyme; 1 uL; recombinant firefly luciferase (prepared in 50 mM Tris HCl pH7.5, 10 mM MgCl2, 0.05% BSA, 0.01% Tween20) at final concentration of 10 nM. Wells containing buffer only were used as control (set as 100% inhibition when normalizing data).
4; Incubation; 10 min; room temperature.
5; Detection; Luminescence; Viewlux plate reader (PerkinElmer).
NOTES (numbers refer to Sequence numbers above)
1. Luciferase substrate is added to 1536 well, Greiner white assay plate. Evaporation was prevented by covering assay plates with metal lids containing holes to allow gas diffusion.
2. Compounds were added in a dose response manner with the final concentrations of 57, 11.4, 2.28, 0.46, 0.091, 0.018, 0.0037 uM. Vehicle-only plates, with DMSO being pin-transferred to columns 5-48, were inserted uniformly at the beginning and the end of each library to monitor and record any shifts in assay performance.
3. Recombinant firefly luciferase (10 nM final concentration) is added to the assay plate.
5. End-point luminescence is then measured on the Viewlux (PerkinElmer) imager equipped with a clear emission filter using a 2 sec exposure.
Inglese J, Shamu CE and Guy RK, Reporting data from high throughput screening of small molecule libraries, Nature Chemical Biology, 2007, 3(8): 438-441. doi.org/10.1038/nchembio0807-438.
On the % scale 0 is the no-effect control and ±100 the full control effect; potency means the concentration at half of the fitted maximal effect.

Row | SMILES | activity change, negative = inhibition | Potency
1 | CCc1sc(C(=O)Nc2nc(-c3ccccn3)cs2)cc1C |  | 6.31 µM (active)
2 | Cc1cc(NC(c2cccnc2)c2ccc3cccnc3c2O)no1 (stereo unspecified) | -3.83% (inactive) | 
3 | CNC(=O)c1sc(N2N=C3/C(=C/c4ccccc4)CCCC3C2c2ccccc2)nc1C (stereo unspecified) | -2.34% (inactive) | 
4 | O=C(c1c(F)cccc1F)N1CCCC(c2nc(-c3ccc(Cl)cc3)no2)C1 (stereo unspecified) | -10.2% (inactive) | 
5 | O=C(N/N=C/c1ccc([N+](=O)[O-])s1)c1ccccc1 | -19.8% (inactive) | 
6 | CCc1ccccc1OCC(=O)Nc1nc(-c2cccnc2)cs1 | -8.34% (inactive) | 
7 | CC(=O)NC(=C(Cl)Cl)S(=O)(=O)c1ccccc1 | 1.35% (inactive) | 
8 | CC[n+]1c(/C=C/N(C)c2ccccc2)oc2ccc(F)cc21 | 2.57% (inactive) | 
9 | CC(CCc1ccccc1)NC(=O)c1ccc(C(=O)NC(C)CCc2ccccc2)cc1 (stereo unspecified) | 1.04% (inactive) | 
10 | O=C(Nc1nc2cc(Cl)ccc2s1)C1CCCN(S(=O)(=O)c2cccc3cccnc23)C1 (stereo unspecified) | -4.41% (inactive) | 
11 | O=C(Nc1cccc(Br)c1)c1cccc(OC(=S)N2CCOCC2)c1 | -13.5% (inactive) | 
12 | Clc1ccc2c(NCc3ccccc3)ccnc2c1 | -5.63% (inactive) | 
13 | Cn1c2ccccc2c(=O)c2c(=O)n(C3CCCCC3)c(-c3cccs3)nc21 | -7.28% (inactive) | 
14 | CCN1CCN(C(c2ccc(C(F)(F)F)cc2)c2ccc3cccnc3c2O)CC1 (stereo unspecified) | -0.327% (inactive) | 
15 | O=C(CNC(=O)c1ccccc1F)N/N=C/c1cc(Br)ccc1OC(=O)/C=C/c1ccco1 | -17.1% (inactive) | 
16 | O=C(N/N=C/c1cc([N+](=O)[O-])ccc1O)c1c[nH]c2ccccc12 | -4.35% (inactive) | 

Row | SMILES | activity change, negative = inhibition | Potency
17 | CC(C)n1cnc2c(N(C)c3ccccc3)nc(N(CCN(C)C)Cc3ccccc3)nc21 | 0.895% (inactive) | 
18 | COc1ccc(CC(N)c2csc(NC(=O)c3ccccc3OC)n2)cc1 (stereo unspecified) | -15.2% (inactive) | 
19 | Cc1nc2c(OCc3ccc(C(F)(F)F)cc3)cccn2c1N(C)C(=O)CCC1CCCC1 | -4.05% (inactive) | 
20 | COc1cccc(/C=N/NC(=O)Cn2nc(C)c([N+](=O)[O-])c2C)c1O | -5.2% (inactive) | 
21 | Cc1ccc(NC(=O)CN2C(=O)c3ccccc3S2(=O)=O)cc1C | -22.2% (inactive) | 
22 | Oc1ccc(N2CCN(c3ccnc4cc(Cl)ccc34)CC2)cc1 | -6.51% (inactive) | 
23 | O=C(CCc1ccccc1)NC(c1cccs1)c1cc(Cl)c2cccnc2c1O (stereo unspecified) | -2.15% (inactive) | 
24 | Cc1cccc(NC(=O)c2cc(-c3ccccn3)nc3ccccc23)c1C | -2.28% (inactive) | 
25 | COc1ccc(Cl)cc1C(Nc1cccnc1)c1ccc2cccnc2c1O (stereo unspecified) | -1.9% (inactive) | 
26 | Cc1cc2sc3ccc(C#CC4(O)CCCCC4)cc3c(=O)c2cc1C |  | 0.251 µM (active)
27 | CC1(C(=O)Nc2cnc3ccccc3c2)CCN1C(=O)c1ccccc1CCc1ccccc1 (stereo unspecified) | -1.11% (inactive) | 
28 | O=C(Nc1nc(-c2ccccn2)cs1)Nc1ccc(F)cc1F |  | 25.1 µM (active)
29 | c1ccc(CNc2nc(-c3ccccn3)nc3ccccc23)cc1 | -7.78% (inactive) | 
30 | COc1ccc(C(NC(=O)c2cccnc2)c2cc(Cl)c3cccnc3c2O)cc1OC (stereo unspecified) | -10.1% (inactive) | 
31 | NC(=O)c1cccc(-c2ccnc3c2CC(C(=O)Nc2cccc(Oc4ccccc4)c2)O3)c1 (stereo unspecified) | -7.75% (inactive) | 
